Binding signal data for one sequence are collected here from paper PMC7862700, “An all-to-all approach to the identification of sequence-specific readers for epigenetic DNA modifications on cytosine”.

What all share (test): DAPPL (digital affinity profiling via proximity ligation, sequencing); 10 mM Tris-HCl pH 7.5, 50 mM NaCl, 1 mM DTT, 4% glycerol, room temperature, 30 min; GST-TFs on glutathione beads, 16-mer random dsDNA library, 0.1% formaldehyde crosslink after washing; high values mean tight binding
Details in all cases: protein: recombinant; tags: N-terminal GST; dsDNA, one strand shown

The target in one test is T1, FLI1 (Homo sapiens, UniProt Q01543 1-452).
T1 sequence: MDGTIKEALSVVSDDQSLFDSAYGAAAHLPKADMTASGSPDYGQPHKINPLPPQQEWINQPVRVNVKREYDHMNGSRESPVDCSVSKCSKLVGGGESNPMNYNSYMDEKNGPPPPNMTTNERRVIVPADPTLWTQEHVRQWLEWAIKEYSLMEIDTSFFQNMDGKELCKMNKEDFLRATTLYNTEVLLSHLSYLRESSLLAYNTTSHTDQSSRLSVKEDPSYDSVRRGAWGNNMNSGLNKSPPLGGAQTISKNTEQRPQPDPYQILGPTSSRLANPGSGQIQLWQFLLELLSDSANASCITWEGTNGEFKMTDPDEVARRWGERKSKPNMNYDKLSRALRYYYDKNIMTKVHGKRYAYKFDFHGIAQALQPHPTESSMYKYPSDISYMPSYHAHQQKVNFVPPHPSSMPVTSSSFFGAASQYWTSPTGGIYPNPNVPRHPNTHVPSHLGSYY
Put shortly: (§1)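 Pools were built from human transcription factors expressed in yeast as GST fusions, captured on glutathione beads and DNA-barcoded, along with a tag-only sample. Incubation with 200 nmole of a 16-mer random double-stranded DNA library lasted 30 min at room temperature in Tris/NaCl/DTT/glycerol buffer, and was followed by washing, 0.1% formaldehyde crosslinking, proximity ligation, PCR amplification and Illumina NextSeq500 sequencing. Binding signal is the quotient of each hexamer's read frequency for a factor and its frequency for the tag-only sample.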

A further test addresses T2, GABPA (Homo sapiens, UniProt Q06546 1-454).
T2 sequence: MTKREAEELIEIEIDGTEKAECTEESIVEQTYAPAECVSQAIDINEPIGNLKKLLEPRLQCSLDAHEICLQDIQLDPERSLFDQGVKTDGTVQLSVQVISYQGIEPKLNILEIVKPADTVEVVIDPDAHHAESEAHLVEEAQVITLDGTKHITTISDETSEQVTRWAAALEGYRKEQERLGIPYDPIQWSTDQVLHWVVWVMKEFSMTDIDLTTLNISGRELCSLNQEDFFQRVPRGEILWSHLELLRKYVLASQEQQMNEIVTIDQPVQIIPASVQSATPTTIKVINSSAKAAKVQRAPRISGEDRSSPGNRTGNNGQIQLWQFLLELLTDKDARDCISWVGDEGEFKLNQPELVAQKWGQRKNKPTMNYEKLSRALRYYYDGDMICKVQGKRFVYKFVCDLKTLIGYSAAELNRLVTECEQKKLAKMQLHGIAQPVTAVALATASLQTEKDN
The method in brief:
as §1

The next test concerns the target T3, ERG (Homo sapiens, UniProt P11308 1-479).
T3 sequence: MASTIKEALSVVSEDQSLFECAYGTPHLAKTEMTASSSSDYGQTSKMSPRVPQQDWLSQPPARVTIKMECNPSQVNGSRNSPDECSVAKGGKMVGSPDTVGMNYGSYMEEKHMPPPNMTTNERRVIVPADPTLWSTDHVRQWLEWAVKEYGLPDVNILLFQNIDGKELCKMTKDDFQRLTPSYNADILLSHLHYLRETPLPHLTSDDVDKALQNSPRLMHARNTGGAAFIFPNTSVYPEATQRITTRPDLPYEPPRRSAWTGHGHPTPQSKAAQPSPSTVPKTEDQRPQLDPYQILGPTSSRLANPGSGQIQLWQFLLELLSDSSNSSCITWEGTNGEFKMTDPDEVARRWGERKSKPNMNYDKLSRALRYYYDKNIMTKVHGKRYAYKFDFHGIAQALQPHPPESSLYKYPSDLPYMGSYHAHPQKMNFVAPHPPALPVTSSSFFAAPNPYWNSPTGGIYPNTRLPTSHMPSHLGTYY
The method in brief:
as §1

A further test deals with ELF1 (Homo sapiens, UniProt P32519 1-619). The method in brief: as §1
The next test deals with T4, EHF (Homo sapiens, UniProt Q9NZC4 1-300).
T4 sequence: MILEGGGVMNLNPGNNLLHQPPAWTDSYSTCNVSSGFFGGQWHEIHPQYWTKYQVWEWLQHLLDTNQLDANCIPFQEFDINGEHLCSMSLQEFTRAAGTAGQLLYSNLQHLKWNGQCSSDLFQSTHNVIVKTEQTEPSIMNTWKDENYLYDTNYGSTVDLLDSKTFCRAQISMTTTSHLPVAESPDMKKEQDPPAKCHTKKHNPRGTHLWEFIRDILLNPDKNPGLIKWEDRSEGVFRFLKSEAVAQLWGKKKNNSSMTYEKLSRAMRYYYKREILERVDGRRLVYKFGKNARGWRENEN
Put shortly: as §1

The next test deals with SPI1 (Homo sapiens, UniProt P17947 1-270). The method in brief: as §1
For the next test, the target named is SPIB (Homo sapiens, UniProt Q01892 1-262). The method in brief: as §1
The target in a further test is T5, ELK3 (Homo sapiens, UniProt P41970 1-407).
T5 sequence: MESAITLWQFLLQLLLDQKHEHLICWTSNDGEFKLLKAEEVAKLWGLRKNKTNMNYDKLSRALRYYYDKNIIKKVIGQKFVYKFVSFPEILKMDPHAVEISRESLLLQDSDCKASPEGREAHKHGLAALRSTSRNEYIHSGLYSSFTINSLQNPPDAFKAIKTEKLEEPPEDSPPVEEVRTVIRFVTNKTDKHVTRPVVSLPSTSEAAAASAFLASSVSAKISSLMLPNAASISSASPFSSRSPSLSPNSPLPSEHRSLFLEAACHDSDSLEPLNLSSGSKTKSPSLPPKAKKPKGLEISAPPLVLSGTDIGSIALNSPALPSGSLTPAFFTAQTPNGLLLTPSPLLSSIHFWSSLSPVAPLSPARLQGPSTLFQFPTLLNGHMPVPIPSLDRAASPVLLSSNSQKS
The method in brief: as §1

A further test deals with T6, FEV (Homo sapiens, UniProt Q99581 1-238).
T6 sequence: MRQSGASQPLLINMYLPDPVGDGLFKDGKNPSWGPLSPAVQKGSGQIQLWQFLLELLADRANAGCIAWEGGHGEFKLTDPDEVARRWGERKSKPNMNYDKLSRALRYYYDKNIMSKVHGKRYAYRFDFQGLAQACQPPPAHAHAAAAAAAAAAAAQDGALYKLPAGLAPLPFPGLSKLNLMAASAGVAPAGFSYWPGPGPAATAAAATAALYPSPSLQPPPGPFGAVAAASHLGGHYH
The method in brief: as §1

The target of the next test is ETV5 (Homo sapiens, UniProt P41161 1-510). Put shortly:
as §1

In a further test the target is T7, SPIC (Homo sapiens, UniProt Q8N5J4 1-248).
T7 sequence: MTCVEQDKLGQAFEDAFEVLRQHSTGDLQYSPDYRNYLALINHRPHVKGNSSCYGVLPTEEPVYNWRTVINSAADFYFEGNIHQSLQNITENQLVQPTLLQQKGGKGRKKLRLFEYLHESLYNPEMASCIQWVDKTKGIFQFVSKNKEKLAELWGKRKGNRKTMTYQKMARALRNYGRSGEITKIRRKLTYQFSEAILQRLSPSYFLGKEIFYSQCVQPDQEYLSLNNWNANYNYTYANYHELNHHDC
The method in brief: as §1

The target in another test is ELF4 (Homo sapiens, UniProt Q99607 1-663). Put shortly:
as §1

For another test, the target named is ETV1 (Homo sapiens, UniProt P50549 1-477). Put shortly: as §1
The target in the next test is T8, ERF (Homo sapiens, UniProt P50548 1-548).
T8 sequence: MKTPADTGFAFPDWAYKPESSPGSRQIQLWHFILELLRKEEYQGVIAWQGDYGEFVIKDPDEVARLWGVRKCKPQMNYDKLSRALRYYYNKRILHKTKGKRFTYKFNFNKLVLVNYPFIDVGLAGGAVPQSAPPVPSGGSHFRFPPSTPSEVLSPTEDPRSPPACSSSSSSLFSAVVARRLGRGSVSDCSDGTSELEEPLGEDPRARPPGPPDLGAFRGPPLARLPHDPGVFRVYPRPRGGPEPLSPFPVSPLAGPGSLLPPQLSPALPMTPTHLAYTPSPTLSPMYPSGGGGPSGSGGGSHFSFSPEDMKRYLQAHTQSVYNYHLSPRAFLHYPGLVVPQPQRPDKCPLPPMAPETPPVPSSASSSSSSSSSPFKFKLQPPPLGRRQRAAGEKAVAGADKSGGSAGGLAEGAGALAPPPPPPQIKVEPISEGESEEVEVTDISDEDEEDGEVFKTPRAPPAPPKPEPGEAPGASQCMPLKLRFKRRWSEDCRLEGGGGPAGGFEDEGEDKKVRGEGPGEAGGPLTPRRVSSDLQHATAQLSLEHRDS
The method in brief: as §1

The target of a further test is T9, ETV3L (Homo sapiens, UniProt Q6ZN32 1-361).
T9 sequence: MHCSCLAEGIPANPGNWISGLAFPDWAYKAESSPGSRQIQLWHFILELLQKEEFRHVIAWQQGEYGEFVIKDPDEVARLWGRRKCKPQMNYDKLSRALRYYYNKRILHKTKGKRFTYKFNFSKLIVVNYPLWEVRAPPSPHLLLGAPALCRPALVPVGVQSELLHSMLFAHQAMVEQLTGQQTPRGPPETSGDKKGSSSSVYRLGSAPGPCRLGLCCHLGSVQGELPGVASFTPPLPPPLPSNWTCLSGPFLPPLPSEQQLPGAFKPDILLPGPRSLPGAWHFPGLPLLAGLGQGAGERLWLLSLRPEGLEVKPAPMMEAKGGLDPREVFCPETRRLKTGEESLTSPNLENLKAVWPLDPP
The method in brief: as §1

A further test has as its target T10, ETS2 (Homo sapiens, UniProt P15036 1-469).
T10 sequence: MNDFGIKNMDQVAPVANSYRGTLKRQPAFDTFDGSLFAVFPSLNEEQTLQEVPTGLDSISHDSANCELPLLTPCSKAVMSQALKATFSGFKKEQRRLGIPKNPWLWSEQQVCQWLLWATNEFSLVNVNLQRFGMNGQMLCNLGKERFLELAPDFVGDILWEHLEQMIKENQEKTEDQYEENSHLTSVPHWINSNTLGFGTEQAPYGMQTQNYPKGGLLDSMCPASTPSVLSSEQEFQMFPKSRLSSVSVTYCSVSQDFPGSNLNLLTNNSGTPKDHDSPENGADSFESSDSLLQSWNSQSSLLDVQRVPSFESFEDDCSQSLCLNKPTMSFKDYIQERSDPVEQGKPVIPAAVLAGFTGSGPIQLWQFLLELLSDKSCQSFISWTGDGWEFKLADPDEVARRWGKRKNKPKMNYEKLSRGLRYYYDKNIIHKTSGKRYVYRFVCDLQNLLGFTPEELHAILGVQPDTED
Put shortly: as §1

Another test concerns the target T11, ELF5 (Homo sapiens, UniProt Q9UKW6-2 1-255).
T11 sequence: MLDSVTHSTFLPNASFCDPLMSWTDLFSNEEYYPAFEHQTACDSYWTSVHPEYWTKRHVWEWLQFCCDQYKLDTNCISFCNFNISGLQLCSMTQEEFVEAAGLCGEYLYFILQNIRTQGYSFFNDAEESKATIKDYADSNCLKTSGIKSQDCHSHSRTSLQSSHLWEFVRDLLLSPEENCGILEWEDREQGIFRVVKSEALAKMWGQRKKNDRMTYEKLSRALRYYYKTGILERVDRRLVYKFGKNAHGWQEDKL
Put shortly: as §1

The next test concerns the target T12, ETV3 (Homo sapiens, UniProt P41162-2 1-143).
T12 sequence: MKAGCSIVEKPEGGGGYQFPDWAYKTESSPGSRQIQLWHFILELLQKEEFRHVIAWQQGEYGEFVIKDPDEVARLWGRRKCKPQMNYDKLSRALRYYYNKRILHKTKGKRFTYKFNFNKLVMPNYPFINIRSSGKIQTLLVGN
The method in brief:
as §1

The target of a further test is ETV6 (Homo sapiens, UniProt P41212 1-452). The method in brief: as §1
ETV6, sequence (P41212 whole entry): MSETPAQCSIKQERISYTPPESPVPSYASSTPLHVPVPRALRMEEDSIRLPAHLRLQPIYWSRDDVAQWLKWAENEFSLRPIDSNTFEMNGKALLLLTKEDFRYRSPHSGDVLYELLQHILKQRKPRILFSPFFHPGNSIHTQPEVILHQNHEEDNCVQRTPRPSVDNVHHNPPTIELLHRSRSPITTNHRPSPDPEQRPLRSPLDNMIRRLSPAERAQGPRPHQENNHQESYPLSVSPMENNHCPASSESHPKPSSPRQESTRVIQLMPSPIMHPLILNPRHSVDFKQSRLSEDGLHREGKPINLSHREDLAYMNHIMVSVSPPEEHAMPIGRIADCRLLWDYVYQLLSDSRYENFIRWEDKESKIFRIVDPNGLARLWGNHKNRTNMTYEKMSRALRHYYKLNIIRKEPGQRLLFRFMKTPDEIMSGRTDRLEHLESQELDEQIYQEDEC

SPIB, sequence (Q01892 whole entry): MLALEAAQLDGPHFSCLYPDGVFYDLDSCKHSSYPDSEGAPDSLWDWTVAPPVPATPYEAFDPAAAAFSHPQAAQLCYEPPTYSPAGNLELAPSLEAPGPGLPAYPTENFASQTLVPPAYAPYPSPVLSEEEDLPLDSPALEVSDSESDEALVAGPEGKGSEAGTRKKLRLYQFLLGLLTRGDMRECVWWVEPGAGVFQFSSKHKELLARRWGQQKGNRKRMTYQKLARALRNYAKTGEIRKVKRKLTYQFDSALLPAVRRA
ETV5, sequence (P41161 whole entry): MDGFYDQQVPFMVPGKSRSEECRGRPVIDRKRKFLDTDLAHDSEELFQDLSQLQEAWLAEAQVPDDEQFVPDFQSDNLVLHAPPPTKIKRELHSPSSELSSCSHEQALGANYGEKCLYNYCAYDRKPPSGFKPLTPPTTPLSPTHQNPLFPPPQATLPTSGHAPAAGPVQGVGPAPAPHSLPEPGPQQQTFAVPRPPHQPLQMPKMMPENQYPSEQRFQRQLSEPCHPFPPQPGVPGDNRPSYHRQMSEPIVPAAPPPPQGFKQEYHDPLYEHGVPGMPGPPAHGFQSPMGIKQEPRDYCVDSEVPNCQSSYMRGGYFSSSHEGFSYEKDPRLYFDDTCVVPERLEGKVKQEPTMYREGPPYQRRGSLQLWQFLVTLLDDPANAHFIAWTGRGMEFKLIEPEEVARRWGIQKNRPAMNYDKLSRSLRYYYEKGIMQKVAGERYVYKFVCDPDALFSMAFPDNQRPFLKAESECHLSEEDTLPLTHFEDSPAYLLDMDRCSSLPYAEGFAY
ELF4, sequence (Q99607 whole entry): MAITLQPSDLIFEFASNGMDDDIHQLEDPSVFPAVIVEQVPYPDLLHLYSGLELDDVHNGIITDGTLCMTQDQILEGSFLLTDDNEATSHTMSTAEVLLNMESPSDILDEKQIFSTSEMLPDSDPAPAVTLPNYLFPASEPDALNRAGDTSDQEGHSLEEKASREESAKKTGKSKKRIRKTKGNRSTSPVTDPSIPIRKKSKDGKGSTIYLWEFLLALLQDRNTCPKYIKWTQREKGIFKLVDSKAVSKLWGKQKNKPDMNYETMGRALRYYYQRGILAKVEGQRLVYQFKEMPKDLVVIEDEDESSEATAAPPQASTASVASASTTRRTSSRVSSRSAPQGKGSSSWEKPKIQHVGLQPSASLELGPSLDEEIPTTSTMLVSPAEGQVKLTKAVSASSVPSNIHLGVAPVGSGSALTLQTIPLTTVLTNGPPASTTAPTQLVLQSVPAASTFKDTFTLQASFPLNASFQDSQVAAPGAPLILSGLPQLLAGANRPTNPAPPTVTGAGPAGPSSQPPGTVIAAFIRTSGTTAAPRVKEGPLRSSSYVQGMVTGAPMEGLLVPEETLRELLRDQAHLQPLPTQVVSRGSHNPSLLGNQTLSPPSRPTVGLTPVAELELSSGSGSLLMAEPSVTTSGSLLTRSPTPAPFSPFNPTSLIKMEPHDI
ETV1, sequence (P50549 whole entry): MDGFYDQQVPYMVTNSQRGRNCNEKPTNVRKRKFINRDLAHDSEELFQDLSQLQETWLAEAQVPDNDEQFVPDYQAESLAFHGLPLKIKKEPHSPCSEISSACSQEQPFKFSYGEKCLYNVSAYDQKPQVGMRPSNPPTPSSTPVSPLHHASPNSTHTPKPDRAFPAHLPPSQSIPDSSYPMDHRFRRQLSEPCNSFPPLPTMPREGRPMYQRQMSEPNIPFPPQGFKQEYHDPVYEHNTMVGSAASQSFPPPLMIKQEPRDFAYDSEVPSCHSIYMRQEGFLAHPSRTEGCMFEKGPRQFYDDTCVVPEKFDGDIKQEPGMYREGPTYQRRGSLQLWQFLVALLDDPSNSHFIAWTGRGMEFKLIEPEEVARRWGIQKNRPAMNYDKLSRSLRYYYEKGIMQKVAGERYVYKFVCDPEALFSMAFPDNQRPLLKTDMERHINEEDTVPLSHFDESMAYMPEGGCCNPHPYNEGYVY
ELF1, sequence (P32519 whole entry): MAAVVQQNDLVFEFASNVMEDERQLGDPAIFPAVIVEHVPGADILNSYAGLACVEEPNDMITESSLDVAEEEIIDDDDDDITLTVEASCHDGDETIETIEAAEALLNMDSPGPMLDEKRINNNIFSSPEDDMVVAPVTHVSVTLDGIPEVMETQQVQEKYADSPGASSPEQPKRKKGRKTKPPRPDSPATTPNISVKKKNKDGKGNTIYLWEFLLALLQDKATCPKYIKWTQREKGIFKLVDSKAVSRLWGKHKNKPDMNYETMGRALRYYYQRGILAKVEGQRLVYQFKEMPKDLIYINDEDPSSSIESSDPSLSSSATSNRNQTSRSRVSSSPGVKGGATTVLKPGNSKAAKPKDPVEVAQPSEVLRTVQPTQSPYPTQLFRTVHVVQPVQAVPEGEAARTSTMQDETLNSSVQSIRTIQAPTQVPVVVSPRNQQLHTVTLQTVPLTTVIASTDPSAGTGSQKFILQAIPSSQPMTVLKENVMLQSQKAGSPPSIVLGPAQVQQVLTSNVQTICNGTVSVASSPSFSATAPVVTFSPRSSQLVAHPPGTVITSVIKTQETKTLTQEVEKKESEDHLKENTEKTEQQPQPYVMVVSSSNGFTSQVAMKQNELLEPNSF

Turning to GTCCTG, the binding signal with FLI1 is 1.09 fold enrichment (6-mer frequency, TF over GST control); with GABPA, 1.05 fold enrichment (6-mer frequency, TF over GST control); with ERG, 1.17 fold enrichment (6-mer frequency, TF over GST control); with ELF1, 1.15 fold enrichment (6-mer frequency, TF over GST control); in the test with EHF it was 1.09 fold enrichment (6-mer frequency, TF over GST control); with SPI1 it was 1.16 fold enrichment (6-mer frequency, TF over GST control). Besides, the binding signal is 1.15 fold enrichment (6-mer frequency, TF over GST control) in the test with SPIB; 1.05 fold enrichment (6-mer frequency, TF over GST control) with ELK3; 1.1 fold enrichment (6-mer frequency, TF over GST control) with FEV; 1.08 fold enrichment (6-mer frequency, TF over GST control) with ETV5; 1.3 fold enrichment (6-mer frequency, TF over GST control) with SPIC; 1.09 fold enrichment (6-mer frequency, TF over GST control) with ELF4. Moreover, the binding signal was 1.17 fold enrichment (6-mer frequency, TF over GST control) in the test with ETV1; 1.08 fold enrichment (6-mer frequency, TF over GST control) in the test with ERF; 1.19 fold enrichment (6-mer frequency, TF over GST control) with ETV3L; 1.02 fold enrichment (6-mer frequency, TF over GST control) with ETS2; 1.3 fold enrichment (6-mer frequency, TF over GST control) with ELF5; 1.2 fold enrichment (6-mer frequency, TF over GST control) with ETV3. In the test with ETV6, the binding signal was 1.16 fold enrichment (6-mer frequency, TF over GST control).
